What follows are compounds tested on CSNK2A2. Conditions: concentration: 1 μM, replicates: in singlicate; n = 1.
With `Nc1ncc(-c2cccnc2)c2scc(-c3ccc4c(c3)CCN4C(=O)Cc3ccccc3)c12` [GSK683281] the “%Inh” value was 28%. For `Cn1cc(-c2ccc3c(c2)CCN3C(=O)Cc2cccc(F)c2)c2c(N)ncnc21` [GSK2603358], the “%Inh” value was 0%. `Cl.NC(=O)c1cccc(Nc2nccc(Nc3ccc(Oc4c(Cl)cccc4Cl)c(Cl)c3)n2)c1` [GW659009] was tested, and the “%Inh” value was 45%. For `COCCOCCOc1cc2ncc3c4ccc(C#N)cc4[nH]c3c2cc1OC`, the “%Inh” value was 95.3%. In the case of `COc1cccc(-c2ccc3c(NC(=O)C4CC4)n[nH]c3n2)c1` [SB-710903], the “%Inh” value is reported as 79%. For `Nc1ncc(-c2ccc3nccc(-c4ccncc4)c3c2)cc1S(=O)(=O)N1CCOCC1` [GSK1627798], the “%Inh” value was 1%. `Cc1ccc(C(=O)N2CC[C@@H](O)C2)cc1-n1c(C)cc(OCc2ccc(F)cc2F)c(Br)c1=O` was tested, and the “%Inh” value was 0%. In the case of `O=C(O)C(F)(F)F.O=C(O)C(F)(F)F.O=c1[nH]ccc2nc(N[C@@H]3CCCNC3)nc(Nc3ccc(S(=O)(=O)N4CCOCC4)cc3)c12` [GSK2177277], the “%Inh” value is reported as 98.9%. For `COc1cc(Nc2nccc(-c3c(-c4cccc(NC(=O)c5c(F)cccc5F)c4)nn4ncccc34)n2)cc(OC)c1OC` [GSK327238], the “%Inh” value was 4%. `COc1cccc(C2=C(Nc3ccc(Cl)c(C(=O)O)c3)C(=O)NC2=O)c1` [SB-390769] was tested, and the “%Inh” value was 7%. In the case of `Cc1ccc(C(=O)Nc2ccc(Nc3ccnc4cc(-c5nccs5)ccc34)cc2O)cc1.Cl` [GW494702], the “%Inh” value is reported as 100%. For `CCn1c(-c2nonc2N)nc2c(C#CC(C)(C)O)nc(OC[C@H](N)c3ccccc3)cc21` [GSK943949], the “%Inh” value was 30%. `COC(=O)Nc1nc2cc(Oc3ccc(NC(=O)Nc4cc(C(F)(F)F)ccc4F)cn3)ccc2[nH]1.Cl.Cl` [GW681170] was tested, and the “%Inh” value was 72%. In the case of `Cl.Cl.NCC(NCc1ccc(-c2ccnc3[nH]ccc23)s1)c1ccccc1` (centres unmarked) [GSK1321565], the “%Inh” value is reported as 37%. `O=c1[nH]cc(-c2ccc(N3CCOCC3)cc2)c2sc(-c3cn[nH]c3)cc12` [GSK2276055] was tested, and the “%Inh” value was 79%. `c1ccc(-c2cnc3nccnn23)cc1` [AH20685] was tested, and the “%Inh” value was 0%. For `COc1cc(Nc2nccc(-c3c(-c4cccc(NC(=O)c5c(F)cccc5F)c4)nn4ccccc34)n2)cc(OC)c1OC` [GSK323521], the “%Inh” value was 6%.
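Also: KINOMEscan kinase panel screen.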
